An excerpt weighted towards active compounds, which were near 4.7% of everything screened.
Calb FLC – affects C. albicans growth with fluconazole. C. albicans CaCi-2 (fluconazole-resistant clinical isolate) + fluconazole, Alamar Blue growth, 48 h. growth inhibition, % (no concentration beside the values). 0.57% of 300,000 active. AID 1979;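 active = growth inhibition above about 58% in most replicates, limit read from the data, passing the limit was not always enough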;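 also: all wells also contain fluconazole at 8 µg/ml as a sub-toxic cotreatment; 0% = median of DMSO wells and 100% = median of geldanamycin control wells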
PfHsp90 set2 – inhibits growth of yeast expressing Plasmodium falciparum Hsp90 | S. cerevisiae expressing PfHsp90, BacTiter-Glo ATP, 48 h; yeast lacking PDR1 and PDR3 efflux regulators | inhibition, % at 9.4 µM | 0.32% of 310,000 active | AID 504621;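 active = every replicate shows inhibition above about 80%, whatever the replicate mean, limit read from the data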;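 also: 0% = DMSO neutral controls and 100% = 20 µM radicicol positive controls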
TIM10 inh – growth inhibitors of TIM10 yeast strain. S. cerevisiae TIM10 strain growth, BacTiter-Glo luminescence, 24 h. AID 463195. 1.4% of 330,000 active. inhibition, % at 10 µM;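 active = inhibition of 40% or more at the single tested concentration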;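 also: wild-type TIM10 isogenic control strain grown at permissive 25 °C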
tim23-1 inh – inhibits growth of tim23-1 mutant yeast. inhibition, % at 20 µM. AID 463212. S. cerevisiae tim23-1 growth, BacTiter-Glo luminescence, 24 h. 1.3% of 330,000 active;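 active = growth inhibition of the mutant yeast at or above 50%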;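 also: temperature-sensitive mutant grown at 25 °C; plate controls were DMSO-treated mutant yeast for no effect and medium wells lacking yeast for full effect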
SKKanGAS inh – blocks kanamycin growth of S. pyogenes SKKanGAS strain. inhibition, % at 7.5 µM. 1.3% of 300,000 active. BacTiter-Glo, 6 h;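 active = mean replicate score, as percent of positive control median, at least 50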;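 also: strain carries kanamycin resistance gene driven by streptokinase promoter and grows in 40 µg/ml kanamycin; loss of luminescence reflects streptokinase promoter inhibition or plain growth inhibition; 0% = median of DMSO wells and 100% = positive control at its reference dose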
tim10-1 inh – inhibits growth of tim10-1 mutant yeast | S. cerevisiae tim10-1 ts strain growth, BacTiter-Glo, 24 h | inhibition, % at 20 µM | 2.2% of 330,000 active | AID 463190;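 active = inhibition of at least 40%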;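 also: mutant grown at 25 °C; 0% = DMSO wells with yeast and 100% = wells holding no yeast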
tim10-1 conf – tim10-1 yeast growth inhibition, confirmed | inhibition, % at 20 µM | 56% of 7,400 active | shares compounds with tim10-1 inh | S. cerevisiae tim10-1 ts strain growth, BacTiter-Glo, 24 h;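 active = inhibition of yeast growth at or above a set limit in either of two repeat tests at 20 µM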;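 also: tim10-1 mutant grown at permissive 25 °C to find synthetic lethal compounds; 0% = DMSO yeast wells and 100% = medium wells without yeast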
tim10 confirm – TIM10 yeast growth inhibition, confirmed. shares compounds with TIM10 inh. S. cerevisiae tim10 strain growth, BacTiter-Glo luminescence, 24 h. inhibition, % at 10 µM. 63% of 4,600 active. AID 463215;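 active = inhibition of yeast growth at or above a set limit in either of two replicates at 10 µM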;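 also: this counterscreen used the strain with wild-type TIM10; 0% = yeast with DMSO and 100% = medium wells lacking yeast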
An asterisk follows results filed as active; ? = inconclusive; nt = no result given.

SMILES | Calb FLC | PfHsp90 set2 | TIM10 inh | tim23-1 inh | SKKanGAS inh | tim10-1 inh | tim10-1 conf | tim10 confirm
O=C(Nc1cccc2cccnc12)c1ccccc1Cl | 30 | nt | 13 | 13 | -9 | 9 | nt | nt
O=C(c1ccco1)N1CCc2[nH]nc(-c3ccccc3)c2C1 | 0 | 3 | -1 | 14 | 5 | 25 | nt | nt
CSc1cccc(NC(=O)CNC(=O)C2CCCCC2)c1 | -11 | -11 | 0 | 19 | 30 | 9 | nt | nt
CCOC(=O)/C(=C/c1c(C)n(C)c2ccc([N+](=O)[O-])cc12)C(C)=O | -9 | 10 | 54* | 49 | -2 | 58* | 37* | 40*
CC(=NN=C(C)c1ccc(O)cc1)c1ccc(O)cc1 | nt | -5 | nt | nt | nt | nt | nt | nt
Cc1cccc(OCC(=O)Nc2ccccc2N2CCCC2)c1C | 0 | nt | -1 | 16 | 20 | 12 | nt | nt
CCN(CC(=O)Nc1ccc(NC(C)=O)cc1)C(=O)CSc1ncnc2sc(C)c(C)c12 | 3 | nt | -2 | 14 | 11 | 4 | nt | nt
N#CC1=C(N)OC2=C(C(=O)CC(c3ccccc3)C2)C1c1ccc2c(c1)OCO2 (stereo not given) | -6 | 26 | 19 | 32 | 2 | 32 | nt | nt
C=CCN1C(=O)C2(OCCCO2)c2cc(Cl)ccc21 | 18 | 9 | 5 | 4 | -3 | -4 | nt | nt
COc1ccccc1C(=O)NCC(=O)OCC(=O)Nc1ccc2[nH]c(=O)[nH]c2c1 | 4 | nt | -33 | -32 | 1 | -34 | nt | nt
O=C(Nc1nc2ccc(F)cc2s1)c1cccc(S(=O)(=O)N2CCc3ccccc32)c1 | -3 | 13 | 50* | 28 | 44 | 40* | 21 | -1
O=c1cc(-c2ccccc2)nc2cc(-c3ccc(Br)cc3)[nH]n12 | 11 | -8 | 0 | 6 | 11 | -11 | nt | nt
CCCC1CCC(C2=N/C(=C\c3ccc(OC)c(OC)c3)C(=O)O2)CC1 (stereo not given) | 0 | -25 | 23 | 15 | 8 | 32 | nt | nt
CC1=Nc2ccccc2/C1=C/c1nc(-c2ccc(C)s2)oc1O | -5 | -9 | 23 | 33 | 31 | 28 | nt | nt
C/C(=N\N=c1/sc2ccccc2n1C)c1ccccn1 | -10 | 5 | 43* | 37 | 0 | 43* | 35* | -13
CCN(C(=O)COC(=O)CCc1ccccc1)c1ccccc1 | 2 | -10 | 26 | 24 | 7 | 10 | nt | nt
Cc1ccc(N2C(=O)CC(Sc3nc4ccccc4o3)C2=O)cc1Cl (stereo not given) | -8 | nt | 50* | 35 | 2 | 59* | 43* | 34*
Cc1c(OCC(=O)NCCCN2CCOCC2)ccc2c3c(c(=O)oc12)CCCC3 | 7 | -4 | 25 | 9 | -1 | 46* | 26 | nt
CCOC(=O)C1CCCN(CCC(=O)Nc2ccc(Br)c(C)c2)C1 (stereo not given) | -46 | 7 | -7 | 10 | 12 | -2 | nt | nt
CCCCOC(=O)/C(=C\c1ccc([N+](=O)[O-])o1)NC(=O)c1ccccc1 | 4 | -6 | 45* | 25 | 17 | 40* | 40* | 18
CN(C)c1ccc(C(CNC(=O)c2ccc(-c3ccccc3)cc2)N2CCOCC2)cc1 (stereo not given) | -10 | nt | 13 | 19 | -6 | 28 | nt | nt
CC(C)N1C/C(=C/c2ccsc2)C(=O)/C(=C/c2ccsc2)C1 | -9 | 4 | 46* | 22 | 2 | 40* | 28 | 34*
Cc1ccccc1OCC(=O)Nc1ccc(Cc2ccncc2)cc1 | 61 | -1 | 41* | 36 | -21 | 42* | 40* | 20
Cn1nc(C(=O)NNC(=O)c2cccc(Cl)c2)ccc1=O | nt | -3 | 1 | 16 | nt | 9 | nt | nt
O=C(Nc1ccccc1Br)c1cc(=O)c2ccccc2o1 | -2 | -12 | 20 | 6 | 4 | -3 | nt | nt
SMILES | Calb FLC | PfHsp90 set2 | TIM10 inh | tim23-1 inh | SKKanGAS inh | tim10-1 inh | tim10-1 conf | tim10 confirm
O=C(N/N=C/c1sc(N2CCCCC2)nc1-c1cccs1)C1CC1 | 14 | 14 | 47* | 48 | -11 | 47* | 36* | 36*
CCOC(=O)C1(CCc2ccccc2)CCN(C(=O)CCc2cnccn2)CC1 | -5 | -6 | 23 | 10 | -3 | 14 | nt | nt
COC(=O)C(C(C)=O)C1=C/C(=N\S(=O)(=O)c2ccc(C)cc2)c2ccccc2C1=O (stereo not given) | 15 | -5 | 43* | 44 | 7 | 40* | 41* | 29
COc1cccc(-c2[nH]nc3c2C(c2ccc(C)o2)C(C#N)=C(N)O3)c1 (stereo not given) | 22 | nt | 52* | 42 | -4 | 45* | 32 | 19
CCC(CC)C(=O)c1c[nH]c(C(=O)N2CCN(c3ccccc3)CC2)c1 | -10 | 2 | -2 | 0 | -2 | 0 | nt | nt
O=C(C1CCCN(c2ncnc3c2nc2n3CCCCC2)C1)N1CCN(c2cccc(Cl)c2)CC1 (stereo not given) | 54 | -2 | 8 | 24 | 19 | 41* | 4 | nt
Oc1cccc(/C=N/N(Cc2ccccc2)c2ccccc2)c1 | -4 | nt | 48* | 36 | ? | 53* | 26 | 41*
CCc1ccc(OCC(=O)O/N=C(\N)Cc2ccc([N+](=O)[O-])cc2)cc1 | -9 | -26 | 60* | 47 | -6 | 57* | 73* | 41*
Cc1cc(C(=O)CN2C(=O)C(=O)N(CCC3=CCCCC3)C2=O)c(C)n1C | nt | 0 | 9 | 40 | nt | 4 | nt | nt
N/C(Cc1ccc(Cl)cc1)=N\OC(=O)c1ccc2ccccc2c1 | -4 | 5 | 75* | 50 | -4 | 64* | 60* | 3
COc1ccccc1/C=C/C(=O)c1cc(Br)ccc1OC(=O)c1ccco1 | 4 | -53 | 42* | 49 | 3 | 50* | 42* | 1
COC(=O)c1ccccc1NC(=S)NC(=O)COc1ccccc1Cl | -7 | nt | 42* | 34 | 17 | 42* | 24 | 32
Cc1nn(C)c(C)c1NC(=O)Nc1ccc(Cl)c(Cl)c1 | 12 | 7 | 40* | 37 | 10 | 60* | 58* | 25
Cc1ccc(N(CC(=O)Nc2cccc(C)c2)S(=O)(=O)c2cccc3nonc23)cc1 | -8 | -10 | 44* | 18 | 8 | 42* | 33* | 39*
CN(C)c1cccc(/C=C(\C#N)c2ccccc2)c1 | -9 | 13 | 9 | 20 | 6 | 19 | nt | nt
O=C(c1ccc(-c2ccc([N+](=O)[O-])cc2)o1)N1CCCC(C(F)(F)F)C1 (stereo not given) | 9 | nt | 43* | 44 | -5 | 64* | 55* | 48*
c1coc(C2=Nc3cccc4cccc(c34)N2)c1 | 20 | 13 | 49* | 49 | 0 | 47* | 26 | 24
COc1cccc(CN(C)C(=O)c2ccc(Cl)c(S(=O)(=O)N3CCCCCC3)c2)c1OC | nt | 15 | nt | nt | nt | nt | nt | nt
CCOC(=O)C1CSc2[nH]c(=O)sc2C1c1ccccc1 (stereo not given) | 0 | -7 | 21 | 37 | 2 | 40 | 16 | nt
CC1CC1C(=O)OCC(=O)N(C)c1c(N)n(Cc2ccccc2)c(=O)[nH]c1=O (stereo not given) | 5 | 37 | -10 | -18 | -8 | -13 | nt | nt
CN(C)CCCN(C(=O)C1COc2ccccc2O1)c1nc2cc3c(cc2s1)OCO3 (stereo not given) | 3 | -15 | 55* | 40 | -1 | 56* | 49* | 44*
